The source of these data is PubChem BioAssay (NCI).

Test systems include NCI-H23 lung; NCI-H226 lung; NCI-H322M lung; HOP-62 NSCLC; NCI-H460 lung; HOP-92 NSCLC; A549/ATCC NSCLC; 786-0 renal; COLO 205 colon; DU-145 prostate; K-562 leukemia; MALME-3M melanoma; MDA-MB-231 breast; RXF 393 renal; SF-268 CNS; SF-295 CNS; M14 melanoma; NCI-H522 lung; UACC-257 melanoma; SF-539 CNS.
Holding throughout (assay): NCI-60 one-dose screen, 48 h (100 = growth as untreated, 0 = no growth, -100 = all killed)
Common to all, as to conditions: 10 µM unless noted

About 83,000 compounds went through this panel and 20% of them were active in at least one assay; those are over-represented in the sample as a whole.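 A percent growth of 40 corresponds to 60% growth inhibition; 0 means no net growth; -100 means all cells died. Active threshold: below 10.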 A number with no mark means an inactive call. Active and inactive are the calls of the source.

As for `O=S(=O)(NCCCNc1cc(-c2cn(-c3ccccc3)nc2-c2cccc(O)c2)ccn1)c1ccccc1`, the growth is 65.9% with NCI-H23 lung; 41.9% with NCI-H226 lung; 60.4% with NCI-H322M lung; 77.3% in the assay on HOP-62 NSCLC; 39% in the assay on NCI-H460 lung; 45.2% in the assay on HOP-92 NSCLC. The growth in the assay with A549/ATCC NSCLC was 35.8%; in the assay on 786-0 renal, 13.1%; with COLO 205 colon it was -12.1% (active); in the assay with DU-145 prostate, 53.7%; with K-562 leukemia it was 1.96% (active); in the assay with MALME-3M melanoma it was 37.2%. The growth with MDA-MB-231 breast was 9.24% (active); in the assay with RXF 393 renal, 36.7%; in the assay with SF-268 CNS it was 52.8%; with SF-295 CNS, 11%; with M14 melanoma it was 46.2%.
`Cc1cc(Nc2nc(N3CCOCC3)nc3ccccc23)n[nH]1`: the growth in the assay with NCI-H23 lung is 80.5%; with NCI-H226 lung, 57.7%; in the assay on NCI-H322M lung, 65.8%; in the assay on HOP-62 NSCLC, 78%; with NCI-H460 lung, 68.9%; in the assay with HOP-92 NSCLC it was 60.7%. Besides, the growth in the assay on NCI-H522 lung is 40.2%; with 786-0 renal, 49.9%; in the assay on COLO 205 colon, 65.4%; in the assay with DU-145 prostate it was 75.2%; in the assay with K-562 leukemia it was 56.3%; with MALME-3M melanoma it was 66.4%. The growth in the assay on MDA-MB-231 breast is 84.9%; in the assay with SF-268 CNS it was 63.8%; in the assay on SF-295 CNS, 73.4%; in the assay on UACC-257 melanoma, 76%; with M14 melanoma, 45.8%.
With `OCC1C2C=CC(C2)C1CO` (stereo not drawn), the growth was 108% in the assay on NCI-H23 lung; 109% in the assay on NCI-H226 lung; 114% with NCI-H322M lung; 90.9% in the assay on HOP-62 NSCLC; 121% with NCI-H460 lung; 60.5% in the assay on HOP-92 NSCLC. Moreover, the growth in the assay with A549/ATCC NSCLC is 89%; in the assay on 786-0 renal, 101%; with COLO 205 colon, 191%; in the assay on DU-145 prostate it was 106%; in the assay on K-562 leukemia, 112%; with MALME-3M melanoma, 105%. For the same compound, the growth was 103% with MDA-MB-231 breast; 113% in the assay on RXF 393 renal; 106% with SF-268 CNS; 104% in the assay with SF-295 CNS; 126% in the assay with SF-539 CNS; 101% in the assay with UACC-257 melanoma. The growth with M14 melanoma was 99.9%.
As to `COc1c2ccccc2c(OC)c2[nH]c(=O)ccc12`, the growth is -11.3% (active) with NCI-H23 lung; 37.1% with NCI-H226 lung; 22.2% with NCI-H322M lung; -13.2% (active) in the assay on HOP-62 NSCLC; -57.7% (active) with NCI-H460 lung; 72.9% in the assay with HOP-92 NSCLC. The growth was 71.3% in the assay with NCI-H522 lung; 89.7% with 786-0 renal; 38.2% in the assay with COLO 205 colon; -95.1% (active) with DU-145 prostate; -63.2% (active) with MALME-3M melanoma; 69.4% in the assay on MDA-MB-231 breast. For the same compound, the growth in the assay with RXF 393 renal is 91.3%; with SF-268 CNS, 64.4%; with SF-295 CNS, -21.4% (active); in the assay with UACC-257 melanoma it was 40.8%; in the assay on M14 melanoma it was -46.1% (active).
`O=C(Nc1ccc(F)cc1)Nc1ccc(CCO)cc1`: the growth is 104% with NCI-H23 lung; 107% in the assay on NCI-H226 lung; 97.7% in the assay with NCI-H322M lung; 116% in the assay with HOP-62 NSCLC; 106% in the assay on NCI-H460 lung; 103% in the assay on HOP-92 NSCLC. The growth in the assay on A549/ATCC NSCLC is 91.4%; in the assay on 786-0 renal it was 109%; with COLO 205 colon, 132%; in the assay on DU-145 prostate, 111%; in the assay on K-562 leukemia, 103%; in the assay with MALME-3M melanoma it was 94.3%. The growth in the assay with MDA-MB-231 breast was 114%; with SF-268 CNS, 109%; in the assay on SF-295 CNS it was 105%; in the assay with SF-539 CNS it was 105%; with UACC-257 melanoma it was 102%; in the assay on M14 melanoma, 117%.
`O=C1/C(=C\c2cn(C(=O)c3ccc(Cl)cc3)c3ccccc23)c2ccccc2N1c1c(Cl)cccc1Cl`: the growth is 97.2% in the assay on NCI-H23 lung; 94.9% with NCI-H226 lung; 112% in the assay with NCI-H322M lung; 94.2% in the assay with HOP-62 NSCLC; 111% in the assay on NCI-H460 lung; 79.9% in the assay with HOP-92 NSCLC. For the same compound, the growth with A549/ATCC NSCLC was 110%; with 786-0 renal, 90.7%; with COLO 205 colon, 123%; with DU-145 prostate it was 120%; in the assay on K-562 leukemia it was 115%; with MALME-3M melanoma it was 106%. In addition, the growth with MDA-MB-231 breast is 103%; in the assay on RXF 393 renal, 151%; in the assay on SF-268 CNS it was 99.9%; in the assay on SF-295 CNS, 127%; in the assay with SF-539 CNS, 104%; with UACC-257 melanoma, 123%. The growth in the assay with M14 melanoma was 104%.
For `Cl/C(=N\Nc1ccccc1)c1ccccc1`, the growth in the assay with NCI-H23 lung was 91.4%; in the assay with NCI-H226 lung, 91%; in the assay on NCI-H322M lung, 75.4%; in the assay with HOP-62 NSCLC, 96%; in the assay on NCI-H460 lung, 106%; in the assay on HOP-92 NSCLC, 97.9%. Also, the growth in the assay on NCI-H522 lung was 72.8%; in the assay with 786-0 renal, 102%; in the assay with COLO 205 colon it was 98.4%; in the assay with DU-145 prostate, 101%; with K-562 leukemia it was 89.5%; in the assay with MALME-3M melanoma, 86.4%. The growth with MDA-MB-231 breast is 89.7%; in the assay on SF-268 CNS, 92.8%; with SF-295 CNS, 87.7%; with SF-539 CNS it was 103%; with UACC-257 melanoma, 75.2%; with M14 melanoma, 106%.
Regarding `CC[C@H](Nc1nc(N)nc(C)c1C#N)c1nc2cccc(NCc3ccc(C(=O)NO)cc3)c2c(=O)n1-c1ccccc1`, the growth is -22.9% (active) in the assay on NCI-H23 lung; 24.3% in the assay on NCI-H226 lung; 15% in the assay with NCI-H322M lung; 9.2% (active) in the assay on HOP-62 NSCLC; 3.85% (active) in the assay on NCI-H460 lung; -16.7% (active) in the assay on HOP-92 NSCLC. For the same compound, the growth was 1.14% (active) in the assay on A549/ATCC NSCLC; 6.94% (active) with 786-0 renal; -2.48% (active) in the assay with COLO 205 colon; 17.2% with DU-145 prostate; 21.5% in the assay on MALME-3M melanoma; 7.58% (active) in the assay with MDA-MB-231 breast. In addition, the growth was -21.7% (active) with RXF 393 renal; 9.63% (active) in the assay on SF-268 CNS; -3.97% (active) in the assay on SF-295 CNS; -18.8% (active) with SF-539 CNS; 0.817% (active) in the assay with UACC-257 melanoma; 0.234% (active) with M14 melanoma.
For the compound `CC1CN(Cc2ccco2)C(=S)N(c2ccccc2)C1=O` (stereo not drawn), the growth is 108% in the assay on NCI-H23 lung; 97.3% with NCI-H226 lung; 99.4% in the assay on NCI-H322M lung; 88.1% in the assay with HOP-62 NSCLC; 98.5% with NCI-H460 lung; 92.7% in the assay on HOP-92 NSCLC. Further, the growth in the assay with A549/ATCC NSCLC is 110%; with 786-0 renal it was 103%; with COLO 205 colon, 128%; with DU-145 prostate, 110%; with K-562 leukemia, 62.7%; with MALME-3M melanoma it was 97.8%. Besides, the growth with MDA-MB-231 breast is 106%; in the assay on RXF 393 renal, 111%; in the assay with SF-268 CNS, 105%; with SF-295 CNS it was 92.3%; with SF-539 CNS, 90.8%; in the assay with M14 melanoma, 99.6%.
For `CCOC(=O)c1cnc2ccc(OC)cc2c1Nc1cccc(S(=O)(=O)NC)c1`, the growth was 91.8% with NCI-H23 lung; 108% in the assay with NCI-H226 lung; 99.8% in the assay with NCI-H322M lung; 99.6% with HOP-62 NSCLC; 114% with NCI-H460 lung; 112% in the assay on HOP-92 NSCLC. The growth was 103% in the assay on A549/ATCC NSCLC; 77.1% in the assay with 786-0 renal; 134% in the assay on COLO 205 colon; 102% in the assay on DU-145 prostate; 92.8% in the assay on K-562 leukemia; 105% in the assay with MALME-3M melanoma. For the same compound, the growth with MDA-MB-231 breast is 100%; in the assay on RXF 393 renal, -4.54% (active); with SF-268 CNS, 86.2%; in the assay on SF-295 CNS, 54.7%; in the assay with SF-539 CNS, 50.1%; in the assay with UACC-257 melanoma, 112%. Moreover, the growth in the assay on M14 melanoma was 115%.
On to `NC(=S)N/N=C/c1ccc(OCc2ccccc2)cc1`, for which the growth in the assay on NCI-H23 lung is 84%; in the assay with NCI-H226 lung, 61.1%; in the assay on NCI-H322M lung, 79.9%; with HOP-62 NSCLC, 93.8%; in the assay on NCI-H460 lung it was 86.7%; with HOP-92 NSCLC, 48.5%. For the same compound, the growth is 68.4% in the assay with A549/ATCC NSCLC; 41.7% in the assay with 786-0 renal; 56.9% in the assay on COLO 205 colon; 85.3% in the assay with DU-145 prostate; 43.7% in the assay on K-562 leukemia; 56.2% in the assay on MALME-3M melanoma. The growth in the assay with MDA-MB-231 breast is 69.9%; in the assay with RXF 393 renal it was 52.4%; in the assay on SF-268 CNS it was 80.9%; with SF-295 CNS, 96%; in the assay with UACC-257 melanoma, 60.7%; in the assay on M14 melanoma, 71.6%.
